Experiment [1] in a line: qHTS assay to identify small molecule agonists of the hypoxia (HIF-1) signaling pathway - cell viability counter screen (AID 1224844; calls by dose curve; note: nearly all actives have a fitted effect of over 50% in size; note: potency is the fitted concentration of half-maximal effect). The procedure, abridged:
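HRE-bla ME-180 cells in medium with 0.5% dialyzed FBS were preincubated 5 hrs at 37C, exposed to compounds for 17 hrs, then viability was read as CellTiter-Glo luminescence after 30 min at room temperature, in the reporter wells.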
On the technique in general: In qHTS, concentration-response curves come from the screen itself.

Experiment [2] in a line: qHTS assay to identify small molecule agonists of H2AX (AID 1224845; active = well fitted activation curve with a large enough effect in the signal ratio in the repeat runs, not every such curve was filed as active; the % refers to the signal ratio). In short, it runs like this:
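Phospho-H2AX Ser139 measured by HTRF (ex 320 nm; em 665 and 620 nm) after 24 hr antibody incubation. Compounds, 15 concentrations, 0.76% DMSO, were applied to CHO-K1 cells for 3hr at 37C before lysis.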

Experiment [3] in a line: qHTS assay to identify small molecule agonists of the hypoxia (HIF-1) signaling pathway (AID 1224846; active = well fitted activation curve with a large enough effect in the signal ratio in the repeat runs, not every such curve was filed as active; the % refers to the signal ratio). In short, it runs like this:
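HRE-bla ME-180 cells (beta-lactamase reporter under hypoxia response element) were plated at 2,000 cells/well in medium with 0.5% dialyzed FBS, rested 5 hrs, then given compounds in DMSO for 17 hrs at 37C, 5% CO2. Reporter induction was read with CCF4-AM FRET substrate.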

The nature of experiment [4]: qHTS assay to identify small molecule antagonists of the estrogen related receptor (ERR) signaling pathway from Tox21 library (AID 1224848). Note: nearly all actives have a fitted effect of over 50% in size. Note: potency is the fitted concentration of half-maximal effect. In short, it runs like this:
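Antagonist-mode screen of the Tox21 10K library in an NTP-provided ERR reporter cell line; 18 h compound exposure at 37 C, luminescence measured with ONE-Glo.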

Experiment [5] can be described thus: qHTS assay to identify small molecule agonists of the estrogen related receptor (ERR) signaling pathway from Tox21 library (AID 1224849; calls by dose curve; note: nearly all actives have a fitted effect of over 15% in size). Conditions: ERR reporter cell line, ONE-Glo luciferase, 18 h. In short, it runs like this: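 ERR reporter cell line (NTP) seeded, rested 6 h at 37 C/5% CO2, then pinned with Tox21 compounds in DMSO. After 18 h at 37 C, ONE-Glo luciferase luminescence was read following 30 min at room temperature.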

The nature of experiment [6]: qHTS RealTime-Glo MT Cell Viability Assay in HepG2 cells - 24 hour (AID 1224867). Note: nearly all actives have a fitted effect of over 50% in size. Note: potency is the fitted concentration of half-maximal effect. In short, it runs like this:
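Cell number in HepG2 cultures estimated from NanoLuc luminescence generated by metabolic reduction of a prosubstrate by living cells. The homogeneous, nonlytic format allowed repeated reads at 0, 8, 16, 24, 32 and 40 h of compound exposure.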

The nature of experiment [7]: qHTS RealTime-Glo MT Cell Viability Assay in HEK293 cells - 32 hour (AID 1224868). Note: nearly all actives have a fitted effect of over 50% in size. Note: potency is the fitted concentration of half-maximal effect. The procedure, abridged:
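Homogeneous bioluminescent viability format in HEK293 cells (600 cells/well). Following 5 h at 37 C/5% CO2, 23 nL compound was pintooled; the signal was measured repeatedly during 40 h incubation.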

The nature of experiment [8]: A CellTox Green Cytotoxicity Assay to monitor cytotoxicity in HEK293 cells - 0 hour (AID 1224869). Note: nearly all actives have a fitted effect of over 50% in size. In short, it runs like this: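 HEK293 cells premixed with CellTox Green dye were seeded at 600 cells/well and left 5 h at 37 C/5% CO2 before pin transfer of 23 nL compound in DMSO. Fluorescence from dye bound to dead-cell DNA was read during 40 h treatment.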
The nature of experiment [9]: qHTS RealTime-Glo MT Cell Viability Assay in HepG2 cells - 40 hour (AID 1224870). Note: nearly all actives have a fitted effect of over 50% in size. Note: potency is the fitted concentration of half-maximal effect. In short, it runs like this:
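Real-time viability: cells seeded at 600 per well together with NanoLuc and cell-permeant prosubstrate, compounds added after 5 h incubation. Luminescence tracked at 0, 8, 16, 24, 32 and 40 h of exposure.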

The nature of experiment [10]: qHTS assay to identify small molecule agonists of H2AX - cell viability counter screen (AID 1224847; calls by dose curve; note: nearly all actives have a fitted effect of over 30% in size; note: potency is the fitted concentration of half-maximal effect). In short, it runs like this:
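Viability of CHO-K1 (wild type) cells after 3 hr compound exposure was measured by CellTiter-Glo luminescence.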

The results in this text go back to PubChem BioAssay (Tox21).

A number with no mark means an inactive call. Results filed as inconclusive are left out. The source made the active and inactive calls. Unless noted, calls come from the whole dose curve; as a rule, active = well fitted curve in the direction sought with a large enough effect in the repeat runs; inconclusive = weak or mixed curves; inactive = no such curve, though single readings can be large; an effect the other way counts as inactive or inconclusive.
% is set by controls: 0 for no effect and ±100 for the full control effect.

Turning to `OC1CCC(C2CCCCC2)CC1` (configuration not stated), the Potency entry in experiment [1], in experiment [2], in experiment [3], in experiment [4], in experiment [6] and in experiment [7] was “inactive” in each case. For the same compound, the Potency result in [8] and in experiment [9] was “inactive” each time. For the same compound, the activity change, positive = activation in [5] (at 92.4 µM (top of the series)) is -1.53%.

As for `Cl[Si](Cl)(c1ccccc1)c1ccccc1`, the Potency result in experiment [1], in experiment [2], in experiment [3], in experiment [10], in experiment [6] and in experiment [7] was “inactive” each time. Besides, the Potency entry in [8] and in experiment [9] was “inactive” each time.

Consider `COC(C)=O`, for which the Potency entry in [1], in experiment [2], in experiment [3], in [10], in experiment [6] and in [7] was “inactive” in each case. Moreover, the Potency result in experiment [9] was “inactive”.

Regarding `OC12N=C(c3ccccc3)SC1Cc1cc(Cl)ccc12` (configuration not stated), the Potency entry in experiment [1], in experiment [2], in experiment [3], in experiment [4], in experiment [6] and in [8] was “inactive” each time. Moreover, in experiment [5] (at 92.4 µM (top of the series)), the activity change, positive = activation was 47.6% (active).

Turning to `CCC(=O)OC(=O)CC`, the Potency entry in [1], in [2], in [3], in experiment [10], in [6] and in experiment [7] was “inactive” throughout. Moreover, the Potency result in experiment [8] and in [9] was “inactive” throughout.

In the case of `O=[N+]([O-])c1ccc(F)c(Cl)c1`, the Potency result in experiment [1], in experiment [2], in experiment [3], in [10], in [6] and in experiment [7] was “inactive” throughout. The Potency result in [8] and in experiment [9] was “inactive” throughout.

Turning to `O=C(O)c1cc(-c2ccc(F)cc2F)ccc1O`, the Potency result in experiment [1], in experiment [2], in [3], in experiment [4], in experiment [6] and in experiment [7] was “inactive” each time. For the same compound, the Potency entry in experiment [8] and in [9] was “inactive” each time. Also, the activity change, positive = activation in [5] (at 42.5 µM (top of the series)) is -14.2%.

`S=C([S-])NCCNC(=S)[S-].S=C([S-])NCCNC(=S)[S-].[Mn+2].[Zn+2]`: the Potency entry in experiment [1], in [2], in experiment [3], in experiment [10], in [6] and in [8] was “inactive” in each case. Also, the Potency entry in experiment [9] was “inactive”.

Turning to `CCCNCCC`, the Potency result in experiment [1], in experiment [2], in [3], in [10], in [6] and in [7] was “inactive” throughout. Besides, the Potency entry in experiment [8] and in [9] was “inactive” each time.

Turning to `CCCC(=O)OC(C)(C)Cc1ccccc1`, the Potency entry in experiment [1], in [2], in [3], in experiment [10], in experiment [6] and in experiment [7] was “inactive” each time. In addition, the Potency entry in experiment [8] and in experiment [9] was “inactive” each time.

In the case of `OC/C=C/CO`, the Potency entry in [1], in [2], in [3], in experiment [10], in experiment [6] and in [7] was “inactive” each time. The Potency result in experiment [9] was “inactive”.

In the case of `O[C@@H]([C@H](O)[C@H](O)CBr)[C@H](O)CBr`, the Potency result in experiment [1], in experiment [2], in experiment [3], in experiment [10], in experiment [6] and in experiment [8] was “inactive” in each case. Besides, the Potency result in [9] is “inactive”.

As for `Oc1cc(Cl)cc(Cl)c1Cl`, the Potency result in experiment [1], in [2], in experiment [3], in experiment [6] and in [8] was “inactive” throughout. For the same compound, the Potency in experiment [10] was 51.7 µM (active).

On to `C=CC(=O)Nc1cc2c(Nc3ccc(F)c(Cl)c3)ncnc2cc1OCCCN1CCOCC1`, for which the Potency in [1] is 23.9 µM (active); in experiment [4] it was 16.8 µM (active); in experiment [6] it was 8.49 µM (active); in experiment [7] it was 9.52 µM (active); in experiment [9], 10.7 µM (active). The Potency entry in experiment [2] and in experiment [8] was “inactive” in each case. Further, in experiment [5] (at 42.5 µM (top of the series)), the activity change, positive = activation is -63.1%.

For `Cc1cc(C(C)(C)C)cc(C)c1CC1=NCCN1`, the Potency result in experiment [1], in experiment [2], in experiment [10], in experiment [4], in experiment [6] and in experiment [7] was “inactive” each time. Besides, the Potency entry in experiment [8] and in experiment [9] was “inactive” in each case. Moreover, the activity change, positive = activation in experiment [5] (at 42.5 µM (top of the series)) was -3.5%.

Take `CCc1oc2ccccc2c1C(=O)c1cc(I)c(O)c(I)c1`: the Potency result in experiment [1], in experiment [2], in experiment [6], in experiment [7], in [8] and in [9] was “inactive” throughout.

As for `O=C1C(c2[nH]c3ccc(S(=O)(=O)O)cc3c2O)=Nc2ccc(S(=O)(=O)O)cc21`, the Potency result in experiment [1], in experiment [3], in [10], in experiment [4], in [6] and in experiment [7] was “inactive” in each case. For the same compound, the Potency result in experiment [8] and in [9] was “inactive” each time. Besides, in [5] (at 92.4 µM (top of the series)), the activity change, positive = activation is -7.96%.

Turning to `O=C1CCc2cc(OCCCCc3nnnn3C3CCCCC3)ccc2N1`, the Potency entry in experiment [1], in experiment [2], in experiment [10], in experiment [6], in experiment [8] and in experiment [9] was “inactive” throughout.
